# M1 PAM: positive allosteric modulators of human M1 muscarinic receptor; CHO-K1 hM1, Fluo-8 calcium fluorescence, ACh EC20; 0% = ACh EC20, 100% = maximal ACh; activation, % at 3 µM; hit rate 0.088% among 360,000; in the data active = activation above about 19%, passing the limit was not always enough
# Target sequence (P11229 whole entry, looked up): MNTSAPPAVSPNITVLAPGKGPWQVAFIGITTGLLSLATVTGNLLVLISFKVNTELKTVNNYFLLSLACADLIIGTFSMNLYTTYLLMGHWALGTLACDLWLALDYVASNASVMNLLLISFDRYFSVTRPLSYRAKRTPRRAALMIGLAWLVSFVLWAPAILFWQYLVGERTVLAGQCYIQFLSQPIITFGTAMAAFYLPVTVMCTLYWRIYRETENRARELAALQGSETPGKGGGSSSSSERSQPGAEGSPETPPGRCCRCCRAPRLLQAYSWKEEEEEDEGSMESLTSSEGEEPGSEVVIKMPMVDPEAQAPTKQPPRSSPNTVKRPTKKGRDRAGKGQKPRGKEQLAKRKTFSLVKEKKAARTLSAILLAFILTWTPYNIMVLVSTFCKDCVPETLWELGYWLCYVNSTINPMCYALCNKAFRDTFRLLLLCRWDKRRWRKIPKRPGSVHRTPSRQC
# M1 PAM parental: nonselective activator or artifact in parental CHO-K1 calcium assay; ATP EC20, Fluo-8 calcium fluorescence; 0% at ATP EC20, 100% at ATP max; activation, % at 3 µM; hit rate 0.02% among 360,000; AID 602247;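 active = activation above the run cutoff, the mean activation of all test compounds plus 3 SD, cut at about 40% in these data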;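 note: peak over basal fluorescence ratio in a 140 s read after ATP addition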
# CHO-K1 Ca antag: counter-screen for M1 antagonists: effect in parental CHO-K1 cells; ATP-induced calcium, Fluo-8 fluorescence; inhibition, % at 3 µM; hit rate 0.6% among 360,000; AID 602250;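 active = inhibition above a per-plate cutoff, the plate's mean sample inhibition plus 3 SD, cut at about 24% in these data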;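 note: 0% = DMSO plus EC80 ATP and 100% = DMSO alone without ATP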
# M1 ag: activates human CHRM1 receptor; P11229; CHO-K1 hM1, Fluo-8 calcium fluorescence, agonist mode; 0% DMSO, 100% acetylcholine EC100; activation, % at 3 µM; hit rate 0.33% among 360,000; AID 588814;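 active = activation above the run's mean compound activation plus 3 SD, cut at about 16% in these data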;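 note: peak over basal fluorescence ratio within a 140 s kinetic read after compound addition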
# M1 antag: human CHRM1 antagonism. P11229. CHO-K1 hM1, Fluo-8 calcium fluorescence, ACh EC80 antagonist. inhibition, % at 3 µM. hit rate 1.3% among 360,000. AID 588852;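 active = percent inhibition above its own plate's cutoff, namely the mean of that plate's compound wells plus 3 SD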;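 note: peak over basal fluorescence ratio during 140 s after agonist addition; 0% = ACh EC80 plus DMSO and 100% = DMSO alone without agonist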
# M1 ag parental: M1 agonist counterscreen hit in parental CHO-K1 cells; Fluo-8 calcium fluorescence; scaled to maximal ATP response, vehicle zero; activation, % at 3 µM; hit rate 0.48% among 360,000; in the data active = activation above about 15%;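 note: untransfected CHO-K1 host cells lacking M1 receptor as counterscreen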
# Numbers without * were called inactive; · = no result shown. Sampled rows, rich in hits. Any-hit rate of the full collection: about 2.3%.
SMILES,M1 PAM,M1 PAM parental,CHO-K1 Ca antag,M1 ag,M1 antag,M1 ag parental
O=C1C(=O)N(CCN2CCOCC2)C(c2ccc(F)cc2)/C1=C(/O)c1ccc(S(=O)(=O)N2CCOCC2)cc1 (stereo unspecified),-9.6,1.4,-5.9,-6.7,31.1*,0.3
Cc1cc2c(cc1C)N(C(=O)CSC1=NCCS1)C(C)(C)c1ssc(=S)c1-2,-29.0,9.2,-18.2,-12.3,54.0*,-0.7
Cc1ccc(NC(=O)CSc2ncn[nH]2)cc1,-5.4,6.6,10.7,-6.7,2.9,18.7*
Nc1ccc2c3c(cccc13)-c1ccccc1-2,-13.8,-12.4,37.5*,36.8*,42.4*,35.4*
c1ccc(C(c2nnnn2C2CCCC2)N2CCCCCC2)nc1 (stereo unspecified),-27.3,-5.6,19.2,-12.8,33.8*,-0.4
CN(C)CCNc1ccc(Cl)cc1[N+](=O)[O-],-25.3,7.8,1.6,-7.8,34.7*,0.6
COc1cc(CCC(=O)N2CCN(S(=O)(=O)c3ccc(C)cc3)CC2)cc(OC)c1OC,16.8,2.6,-14.3,-3.1,-18.1,0.0
Cc1ccnc(NC(=O)CCCc2c[nH]c3ccccc23)c1,15.4,11.2,-7.3,-2.5,-21.8,1.5
CN1CCN(c2nc(-c3ccccc3)cc(C(F)(F)F)n2)CC1,-18.8,-2.2,7.4,-3.8,43.1*,-0.1
COCCNc1nc(NCc2ccccc2)nc2ccsc12,-32.7,-16.1,95.5*,79.1*,99.9*,77.1*
CC(C)(C)c1ccccc1OCCN1CCCC1,-21.7,24.4,-1.6,-8.8,42.6*,2.3
N#CC1=C(N)Oc2cc(N)ccc2C1c1ccccc1Cl (stereo unspecified),15.6,-3.0,4.7,0.0,-21.3,2.5
Cc1ccnc(NC(=O)c2cc(S(=O)(=O)NCc3ccccc3)ccc2C)c1,-3.6,15.5,-13.6,-5.3,8.2,-0.1
CCN(CC)S(=O)(=O)c1ccc(NC(=O)CCN2C(=O)C3CC=CCC3C2=O)cc1 (stereo unspecified),0.8,2.8,-10.0,-7.5,-2.1,0.5
COc1ccc(N(C)S(=O)(=O)c2cccc(C(=O)OCC(=O)Nc3cc(C)ccc3OC)c2)cc1,-20.0,7.1,6.0,0.7,36.2*,8.4
CCOC(=O)CC1CCCCN1C(=O)c1cc(COc2cccc3cnccc23)on1 (stereo unspecified),-20.3,-29.1,44.9*,6.3,72.0*,19.7*
CC1CCN(CC(=O)Nc2ccc(S(=O)(=O)NC3CC3)cc2)CC1,-24.9,-0.9,-3.9,-6.5,74.0*,0.0
CC1=C(C(=O)N2CCCCCC2)CC(CC(=O)NCCCN(C)C)C(=O)N1Cc1ccc(F)cc1 (stereo unspecified),·,-7.4,-11.3,·,·,0.0
CC(C)c1nnc(NC(=O)COc2ccc3c(c2)OCO3)s1,9.1,18.9,-10.8,-8.5,-15.5,2.3
CC(=O)Nc1ccccc1OCC(=O)c1cc(C)n(Cc2cccs2)c1C,-10.5,1.6,22.6,1.4,32.3*,8.8
CCCCCCC#Cc1cncc(C(=O)NNC(=O)Nc2cc(Cl)cc(Cl)c2)c1,4.3,-10.8,-1.7,-3.3,-5.2,-0.2
CCC(CC)C(=O)Nc1cccc(C(=O)Nc2ccc(OC)cc2[N+](=O)[O-])c1,-4.3,12.4,-4.7,22.6*,19.0,2.4
CC(CN(C)C)CN1c2ccccc2Sc2ccccc21 (stereo unspecified),-27.7,0.1,10.1,-6.4,100.5*,1.4
CCN1C/C(=C/c2ccc(N3CCOCC3)cc2)C(=O)/C(=C/c2ccc(N3CCOCC3)cc2)C1,-9.4,6.2,27.5*,23.5*,31.5,34.2*
OCCN(CC#CC(O)(c1ccccc1)c1cccc(F)c1)CCO (stereo unspecified),9.7,20.1,-19.2,-8.4,-16.4,0.1
O=C(O)c1ccc(/C=N/NC(=O)c2ccc(CN3c4cccc5cccc(c45)S3(=O)=O)cc2)cc1,4.8,9.1,-7.8,7.3,-12.2,0.4

# Screens deposited in PubChem by The Scripps Research Institute Molecular Screening Center.
